{
  "source": "paper PMC7819943",
  "about": "“Rice protein-binding microarrays: a tool to detect cis-acting elements near promoter regions in rice”",
  "note": "Whole data set: some 39,000 sequences, median “fluorescence intensity (a.u.)” near 4,300, cut for the highest 2% near 39,000. The sample holds the highest values, similar sequences and a random draw of the others, so the mix is not that of the screen.",
  "data": [
    {"biological_target": "T1, OsSMF1 (Oryza sativa, UniProt Q6ZLB0 1-436)", "T1 sequence": "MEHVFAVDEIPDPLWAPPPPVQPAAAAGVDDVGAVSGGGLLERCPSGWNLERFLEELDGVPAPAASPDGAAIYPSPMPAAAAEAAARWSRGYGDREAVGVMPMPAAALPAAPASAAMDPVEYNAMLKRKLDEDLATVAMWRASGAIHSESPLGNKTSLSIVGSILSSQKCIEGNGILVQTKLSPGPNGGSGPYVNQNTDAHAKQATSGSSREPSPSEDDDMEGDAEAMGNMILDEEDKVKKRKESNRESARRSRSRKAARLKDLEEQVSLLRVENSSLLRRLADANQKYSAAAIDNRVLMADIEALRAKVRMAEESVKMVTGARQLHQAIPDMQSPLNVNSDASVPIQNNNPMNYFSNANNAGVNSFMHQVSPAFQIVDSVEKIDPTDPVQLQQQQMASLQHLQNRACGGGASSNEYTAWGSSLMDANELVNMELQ", "test": "protein-binding microarray (RPBM); PBS, 2% BSA, 51.3 ng/ul salmon testes DNA, 50 uM zinc acetate, 200 nM TF, 25 C, 1 h; high values mean tight binding", "details": "protein: recombinant; tags: N-terminal polyhistidine and DsRed monomer fusion (pET32a); chain copies: 2; label: CyDye5-dUTP incorporated in the synthesized complementary strand; 3' TTTTT single-stranded linker to array surface; dsDNA, one strand shown", "outline": "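Transcription factors, each fused N-terminally to a polyhistidine tag and DsRed, were expressed in E. coli BL21-CodonPlus and purified on Ni–NTA. A custom Agilent array was made double-stranded by primer extension with Cy5-dUTP and blocked with 2% BSA. It was incubated with 200 nM protein in PBS, 2% BSA, salmon testes DNA and 50 µM zinc acetate at 25 °C for 1 h, then washed. The binding signal is per-feature fluorescence intensity (arbitrary units) read on an Axon 4000B scanner.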", "values": [
      {"sequence": "GCTAGCACTCGCCTCCCTCTGCGCCCACGCCACGCTGTGGCGGAGTCACCTAGTGCAG", "binding signal": "4110 fluorescence intensity (a.u.)"},
      {"sequence": "CCTTCCCTAGGGGCGGAGCCACGTAGCTTGGGCCCCACACCGGAGTCACCTAGTGCAG", "binding signal": "6430 fluorescence intensity (a.u.)"},
      {"sequence": "TTTCACGAAACCCAGTGATCCTGTCAGGTATCCTATGTACCGGAGTCACCTAGTGCAG", "binding signal": "3760 fluorescence intensity (a.u.)"},
      {"sequence": "AGGAAAGGTTAATTACGTACGTACACGGGAAGGAGTAACCCGGAGTCACCTAGTGCAG", "binding signal": "3340 fluorescence intensity (a.u.)"},
      {"sequence": "GATATGATTATTTATTTCTTTAAATGAAAATCATGTGTAACGGAGTCACCTAGTGCAG", "binding signal": "32500 fluorescence intensity (a.u.)"},
      {"sequence": "AGACCCAAGTCACTCTCTCCGCTCCAGTCTCCACTCTCCACGGAGTCACCTAGTGCAG", "binding signal": "23100 fluorescence intensity (a.u.)"},
      {"sequence": "TTAGCTAGACTACAGCTCTAGTAGAGCTGTAGAGGTAGAGCGGAGTCACCTAGTGCAG", "binding signal": "44000 fluorescence intensity (a.u.)"},
      {"sequence": "TCTGTACCAAACTCAATTTTAGAATTCAGAGATCCAATAACGGAGTCACCTAGTGCAG", "binding signal": "40000 fluorescence intensity (a.u.)"},
      {"sequence": "ACATTATCATGTCACGTCGTCGCGTAATCATGGGTACCCACGGAGTCACCTAGTGCAG", "binding signal": "4200 fluorescence intensity (a.u.)"},
      {"sequence": "CCTATTCCTTGTCACTATGACACCGTCATATATCTATGCACGGAGTCACCTAGTGCAG", "binding signal": "3420 fluorescence intensity (a.u.)"},
      {"sequence": "GAATTTATGGTTGAATACTTAACTTAAAATCCAAGGAACCCGGAGTCACCTAGTGCAG", "binding signal": "3220 fluorescence intensity (a.u.)"},
      {"sequence": "TGTATAATACATGCCCACGCATTCGCGCGGGCTACCCTCCCGGAGTCACCTAGTGCAG", "binding signal": "3530 fluorescence intensity (a.u.)"},
      {"sequence": "AGAGGGACGTCGACGCGTGGTGCCGTGGTGGTGTCGCTCGCGGAGTCACCTAGTGCAG", "binding signal": "3400 fluorescence intensity (a.u.)"},
      {"sequence": "TTAACAGTTGGTTACTAGTCCTAATTAATTCAGTAGCAATCGGAGTCACCTAGTGCAG", "binding signal": "4700 fluorescence intensity (a.u.)"},
      {"sequence": "GACATTTACATGTACTGATTGCTGATTGCCATTGATTCATCGGAGTCACCTAGTGCAG", "binding signal": "22800 fluorescence intensity (a.u.)"},
      {"sequence": "TACTTTAAATGTGTGTCCGTATATCCGATGTGACACGCCACGGAGTCACCTAGTGCAG", "binding signal": "3870 fluorescence intensity (a.u.)"},
      {"sequence": "CAAACTGCAACTCCAATATCACATTTTCTTTCTCTTTTCCCGGAGTCACCTAGTGCAG", "binding signal": "19700 fluorescence intensity (a.u.)"},
      {"sequence": "CTTTGTCTTAGTATGGTGACTGGTTGCAAATTGATTTGGTCGGAGTCACCTAGTGCAG", "binding signal": "3410 fluorescence intensity (a.u.)"},
      {"sequence": "GTATTGTGTGTATTTATACATCATGAAAGAATAGAATAAACGGAGTCACCTAGTGCAG", "binding signal": "28600 fluorescence intensity (a.u.)"},
      {"sequence": "GGGGAGGAGGACGAGTAACAGACGTGGTGGCCGCCGAGGCCGGAGTCACCTAGTGCAG", "binding signal": "3490 fluorescence intensity (a.u.)"},
      {"sequence": "CGGAGGGATTCGATTTGGAAGGAATTGGATTCGGAGTTGACGGAGTCACCTAGTGCAG", "binding signal": "33200 fluorescence intensity (a.u.)"},
      {"sequence": "TTTATGGATAGAAGATGCACCGGCCAGGTCATGAAGATCACGGAGTCACCTAGTGCAG", "binding signal": "4050 fluorescence intensity (a.u.)"},
      {"sequence": "GGGTTGTGGTTGTTGTACGTTGTTGTTGACGGCGATGGTTCGGAGTCACCTAGTGCAG", "binding signal": "3460 fluorescence intensity (a.u.)"},
      {"sequence": "TGCAAGCAGCAAGCGTGTCACTACGTTTACATGACATGCACGGAGTCACCTAGTGCAG", "binding signal": "47600 fluorescence intensity (a.u.)"},
      {"sequence": "TTTACCATTGCGGGTGCTCTAATAGGTGGCATGCCATGCGCGGAGTCACCTAGTGCAG", "binding signal": "4740 fluorescence intensity (a.u.)"},
      {"sequence": "ATCGCCCCGCTGACCGCCTCCTCCCGCGGCTGTCCGAGCGCGGAGTCACCTAGTGCAG", "binding signal": "41300 fluorescence intensity (a.u.)"},
      {"sequence": "AAAGGGCAGGCACATCGCTTTCGGGCCCTGTCACGTACCCCGGAGTCACCTAGTGCAG", "binding signal": "3920 fluorescence intensity (a.u.)"},
      {"sequence": "CGCGGCACGGGGAGACGACACGTCGGATGGTTGGCAGGAGCGGAGTCACCTAGTGCAG", "binding signal": "16400 fluorescence intensity (a.u.)"},
      {"sequence": "ACAAGCCACGTAGGCGCCACGTCAGCCAAAACCGCCTTCACGGAGTCACCTAGTGCAG", "binding signal": "44100 fluorescence intensity (a.u.)"},
      {"sequence": "CCCACGTGGGTCCCACGCTGACTCAGCCGCCACGTAGATCCGGAGTCACCTAGTGCAG", "binding signal": "25400 fluorescence intensity (a.u.)"},
      {"sequence": "TTAGTGCATGCTGCTAACTAAATACACGTAGCTTGTTGATCGGAGTCACCTAGTGCAG", "binding signal": "3310 fluorescence intensity (a.u.)"},
      {"sequence": "ACTGGAGCTAACCGCTGACGTGGCATTCCACGTAGGCAACCGGAGTCACCTAGTGCAG", "binding signal": "42500 fluorescence intensity (a.u.)"},
      {"sequence": "AGCTAAAATAAACTTTACCAAATTTTGGCAATGCCAAAATCGGAGTCACCTAGTGCAG", "binding signal": "51800 fluorescence intensity (a.u.)"},
      {"sequence": "CGCCTCTGCGGTCTCCTTCGTCACCCGCGCGTCAACCAACCGGAGTCACCTAGTGCAG", "binding signal": "4290 fluorescence intensity (a.u.)"},
      {"sequence": "GTCCAGCCTCCTCCTCCGCTGACCTCCTCGCGGTCTTCTCCGGAGTCACCTAGTGCAG", "binding signal": "4520 fluorescence intensity (a.u.)"},
      {"sequence": "CGCTTCTCTCCCTGAGCTCGGCCTCGTGTCACTGACGTCGCGGAGTCACCTAGTGCAG", "binding signal": "4390 fluorescence intensity (a.u.)"},
      {"sequence": "GGCAAATCGGTAATTGCCATGTCACAAGAGTGGCAAATAGCGGAGTCACCTAGTGCAG", "binding signal": "8900 fluorescence intensity (a.u.)"},
      {"sequence": "AACCATAATGTTTGTGACACATTAAGGGCCTGTTCACTTTCGGAGTCACCTAGTGCAG", "binding signal": "3660 fluorescence intensity (a.u.)"},
      {"sequence": "GCGCGCCACGCCACGCCACGCGCCCACGCCTCGCCTCGCCCGGAGTCACCTAGTGCAG", "binding signal": "10000 fluorescence intensity (a.u.)"},
      {"sequence": "ACACTATTAATTGTTTTATTAGGTTTCAGACGTTATTTTGCGGAGTCACCTAGTGCAG", "binding signal": "3150 fluorescence intensity (a.u.)"},
      {"sequence": "GGCGAGCGCGGCGGAGGAGCGGCGGCGGGCGAGCGCGGCGCGGAGTCACCTAGTGCAG", "binding signal": "8450 fluorescence intensity (a.u.)"},
      {"sequence": "CGCGCGTCTCGACTCCGTCCCAATCGATCGATCGATCGCGCGGAGTCACCTAGTGCAG", "binding signal": "12800 fluorescence intensity (a.u.)"},
      {"sequence": "GCCGCCGCCGCCGCCGCCGCTGACGAGGAGCAGAAGGTGGCGGAGTCACCTAGTGCAG", "binding signal": "4310 fluorescence intensity (a.u.)"}
    ]}
  ]
}
